What all share (test): NCI-60 one-dose screen, 48 h (100 = growth as untreated, 0 = no growth, -100 = all killed)
One assay relates to K-562 leukemia. To be noted: 10 µM unless noted.
A further assay concerns MALME-3M melanoma. Particulars: 10 µM unless noted.
The next assay concerns MDA-MB-231 breast. Particulars: 10 µM unless noted.
For a further assay, the system named is RXF 393 renal. To be noted: 10 µM unless noted.
A further assay relates to SF-268 CNS. Particulars: 10 µM unless noted.
Another assay has as its system SF-295 CNS. To be noted: 10 µM unless noted.
In the next assay the test system is SF-539 CNS. To be noted: 10 µM unless noted.
A further assay concerns UACC-257 melanoma. Particulars: 10 µM unless noted.
The test system of another assay is M14 melanoma. Particulars: 10 µM unless noted.
In a further assay the test system is HCT-15 colon. Particulars: 10 µM unless noted.
The test system of a further assay is HT29 colon. To be noted: 10 µM unless noted.
In a further assay the test system is SNB-75 CNS. To be noted: 10 µM unless noted.
Another assay concerns SNB-19 CNS. Particulars: 10 µM unless noted.
A further assay relates to U251 CNS. Particulars: 10 µM unless noted.
Another assay relates to PC-3 prostate. To be noted: 10 µM unless noted.
The test system of a further assay is SK-MEL-5 melanoma. Particulars: 10 µM unless noted.
The next assay relates to UACC-62 melanoma. Particulars: 10 µM unless noted.
In a further assay the test system is LOX IMVI melanoma. Particulars: 10 µM unless noted.
For the next assay, the system named is SK-MEL-28 melanoma. To be noted: 10 µM.
The test system of the next assay is SK-MEL-2 melanoma. Particulars: 10 µM unless noted.

Compounds without any hit were thinned out: in the full panel of roughly 83,000, 20% have a hit.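 How to read the values: 0–100, growth inhibition (40 = 60% inhibited); 0, no net growth; -100 to 0, cell death (-40 = 40% of starting cells died; -100 = all dead).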 Values without a mark were called inactive. Activity calls are given as the source filed them. Rule for the calls: active = growth percent below 10; inactive = the rest.

Turning to `COc1cc(/C=C2\CN(S(=O)(=O)c3ccccc3)C/C(=C\c3cc(CN4CCCC4)c(O)c(OC)c3)C2=O)cc(CN2CCCC2)c1O`, the growth in the assay on K-562 leukemia was 8.41% (active); with MALME-3M melanoma, -51.6% (active); with MDA-MB-231 breast it was -32.7% (active); with RXF 393 renal it was -65.4% (active); in the assay on SF-268 CNS, 12.9%; in the assay with SF-295 CNS it was -34.2% (active). Moreover, the growth in the assay with SF-539 CNS was -46.6% (active); in the assay with UACC-257 melanoma, 40.1%; in the assay on M14 melanoma, -19.2% (active); in the assay with HCT-15 colon it was 50.3%; in the assay on HT29 colon, -9.09% (active); in the assay on SNB-75 CNS it was 20.2%. The growth with SNB-19 CNS was 12.2%; with U251 CNS it was -21.7% (active); with PC-3 prostate it was 8.85% (active); with SK-MEL-5 melanoma, 20.7%; in the assay on UACC-62 melanoma it was -60% (active); with LOX IMVI melanoma it was -75.4% (active). The growth is 10.5% in the assay with SK-MEL-28 melanoma and -0.727% (active) in the assay on SK-MEL-2 melanoma.
On to `O=c1c2cc(F)ccc2sc2c(NCCN3CCCC3)nc3ccccc3c12`, for which the growth in the assay with K-562 leukemia was -43.2% (active); in the assay with MALME-3M melanoma, 83%; in the assay with MDA-MB-231 breast it was 30.8%; in the assay on RXF 393 renal it was 38.3%; in the assay with SF-268 CNS, 47%; with SF-295 CNS, 85.6%. The growth in the assay with SF-539 CNS is 61.8%; with UACC-257 melanoma, 92%; in the assay on M14 melanoma it was 15.1%; in the assay with HCT-15 colon, 27.6%; with HT29 colon, 13.9%; with SNB-75 CNS it was 77.6%. The growth was 69.2% in the assay with SNB-19 CNS; 35.7% in the assay on U251 CNS; 61% in the assay with PC-3 prostate; 79.7% in the assay on SK-MEL-5 melanoma; 38.2% in the assay on UACC-62 melanoma; 28.4% in the assay with LOX IMVI melanoma. Besides, the growth in the assay on SK-MEL-28 melanoma was 71.6%; with SK-MEL-2 melanoma it was 91%.
Take `CCOC(=O)C1=C(C)N=c2s/c(=C\c3ccccc3O)c(=O)n2C1c1ccc(OC)c2ccccc12` (stereo not given): the growth is -48.4% (active) with K-562 leukemia; -86.7% (active) with MALME-3M melanoma; -38.9% (active) in the assay with MDA-MB-231 breast; -20.6% (active) with RXF 393 renal; 37.6% in the assay on SF-268 CNS; -83.5% (active) in the assay on SF-295 CNS. In addition, the growth was -83.7% (active) with SF-539 CNS; -85.8% (active) in the assay on UACC-257 melanoma; -71.7% (active) in the assay on M14 melanoma; 1.84% (active) with HCT-15 colon; -52.2% (active) with HT29 colon; -44.2% (active) with SNB-75 CNS. For the same compound, the growth in the assay with SNB-19 CNS was 58.1%; with U251 CNS, -68.6% (active); in the assay on PC-3 prostate, 22.9%; in the assay on SK-MEL-5 melanoma it was -98.1% (active); in the assay on UACC-62 melanoma it was -85.4% (active); in the assay on LOX IMVI melanoma, -85.6% (active). The growth with SK-MEL-28 melanoma is -96.2% (active); in the assay on SK-MEL-2 melanoma it was -75.5% (active).
Take `COC(=O)/C(CCC=C(C)C)=C1\[C@@H](OC(C)=O)C[C@@]2(C)[C@H]1CC(=O)[C@H]1[C@@]3(C)CC[C@H](NCc4ccccc4)[C@@H](C)[C@@H]3CC[C@@]12C`: the growth was 28.8% with K-562 leukemia; 92.5% with MALME-3M melanoma; 90.5% in the assay with MDA-MB-231 breast; 69.4% with RXF 393 renal; 79.6% in the assay on SF-268 CNS; 98.2% in the assay with SF-295 CNS. Moreover, the growth was 82.9% in the assay with SF-539 CNS; 99.7% in the assay with UACC-257 melanoma; 89.7% in the assay on M14 melanoma; 72.1% with HCT-15 colon; 37.8% with HT29 colon; 83.2% with SNB-75 CNS. In addition, the growth in the assay with SNB-19 CNS is 95.7%; with U251 CNS, 74%; in the assay with PC-3 prostate, 70.4%; in the assay with SK-MEL-5 melanoma, 89.6%; in the assay on UACC-62 melanoma, 86.7%; in the assay on LOX IMVI melanoma, 81.8%. The growth in the assay on SK-MEL-28 melanoma is 96.7%; in the assay on SK-MEL-2 melanoma, 106%.
Consider `Cc1ccc(C)c(-c2csc(Nc3ccc(C)c(C)c3)n2)c1`, for which the growth in the assay with K-562 leukemia was -36.5% (active); in the assay with MALME-3M melanoma, -86.3% (active); in the assay with MDA-MB-231 breast, 39.5%; in the assay with RXF 393 renal it was 21.8%; in the assay on SF-268 CNS, 75.5%; with SF-295 CNS it was -79.5% (active). Besides, the growth in the assay on SF-539 CNS is 25.1%; in the assay with UACC-257 melanoma it was -58.6% (active); in the assay on M14 melanoma, -81.3% (active); in the assay with HCT-15 colon it was 12.4%; in the assay on HT29 colon, 4.56% (active); with SNB-75 CNS, 34%. In addition, the growth in the assay on SNB-19 CNS is 84%; with U251 CNS it was 8.11% (active); with PC-3 prostate, 63.9%; with SK-MEL-5 melanoma, -92.3% (active); in the assay on UACC-62 melanoma, 49.2%; in the assay on LOX IMVI melanoma, -67.9% (active). Also, the growth with SK-MEL-28 melanoma is -93.3% (active); in the assay on SK-MEL-2 melanoma, 31.6%.
Regarding `Nc1ccc(-c2ccc(-c3ccccc3N)c3[nH]c4ccccc4c23)cc1`, the growth in the assay on K-562 leukemia is 13.4%; with MALME-3M melanoma, 36.8%; in the assay with MDA-MB-231 breast, 36.2%; with RXF 393 renal, 24.5%; in the assay on SF-268 CNS, 39.5%; in the assay with SF-295 CNS, 22.2%. Moreover, the growth in the assay on SF-539 CNS was 28%; with UACC-257 melanoma it was 33.2%; in the assay with M14 melanoma, 6.58% (active); with HCT-15 colon, 19.5%; in the assay on HT29 colon it was 13.9%; in the assay with SNB-75 CNS it was 28.4%. For the same compound, the growth with SNB-19 CNS is 39%; with U251 CNS it was 35.4%; in the assay with PC-3 prostate, 24.9%; in the assay with SK-MEL-5 melanoma, 6.03% (active); with UACC-62 melanoma it was 25.4%; in the assay on LOX IMVI melanoma, 27.7%. Moreover, the growth is 51% with SK-MEL-28 melanoma and 19.5% in the assay with SK-MEL-2 melanoma.
Consider `NC1(N2SC(S)=C3CCCC=C32)CCCCC1`, for which the growth in the assay on K-562 leukemia was 84.9%; with MALME-3M melanoma, 102%; with MDA-MB-231 breast, 107%; in the assay on RXF 393 renal it was 129%; in the assay on SF-268 CNS, 96.3%; in the assay on SF-295 CNS, 115%. Further, the growth in the assay with SF-539 CNS is 104%; with UACC-257 melanoma, 99.8%; in the assay with M14 melanoma it was 101%; in the assay with HCT-15 colon, 108%; with HT29 colon it was 97.1%; in the assay with SNB-75 CNS, 91.7%. Also, the growth in the assay on SNB-19 CNS is 96.9%; in the assay on U251 CNS, 101%; in the assay on PC-3 prostate, 109%; with SK-MEL-5 melanoma, 104%; in the assay on UACC-62 melanoma, 104%; in the assay with LOX IMVI melanoma it was 94.7%. The results for the growth with SK-MEL-28 melanoma and in the assay with SK-MEL-2 melanoma were 114% and 111%, respectively.

The values above are taken from PubChem BioAssay (NCI).
